Source: PubChem BioAssay (NCI)
Compounds without any hit were thinned out: in the full panel of roughly 83,000, 20% have a hit.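 Testing used 96-well plates and a 48-hour single-concentration exposure. Example: -40 means 40% of the starting cells died.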 A number with no mark means an inactive call. Active and inactive are the calls of the source. The calls were made as follows: active = growth percent below 10; inactive = the rest.

The compounds below were run on RPMI-8226 leukemia (assay: NCI-60 one-dose screen, 48 h (100 = growth as untreated, 0 = no growth, -100 = all killed)). Conditions: 10 µM unless noted.

| SMILES | growth |
| --- | --- |
| COc1cc(OC)c(S(N)(=O)=O)cc1C(C)=O | 103% |
| C=CCn1c(SCC(=O)Nc2ccc(C(=O)/C=C/c3cccc([N+](=O)[O-])c3)cc2)nnc1-c1c[nH]c2ccccc12 | 11.9% |
| CCN1CCN(C(=O)[C@]23CCC(C)(C)C[C@H]2C2=CC[C@@H]4[C@@]5(C)Cc6c([nH]c7ccccc67)C(C)(C)[C@@H]5CC[C@@]4(C)[C@]2(C)CC3)CC1 | 84.9% |
| COc1cccc(C(=O)Nc2cccc(C#Cc3cccc4[nH]nc(N)c34)c2)c1 | 39.2% |
| COc1cc2nc(Cl)nc(Nc3cccc(C4=Nc5c(N)nc(N)nc5NC(c5ccc(Br)cc5)C4)c3)c2cc1OC (configuration not stated) | -2.07% (active) |
| Cc1cc(-c2ccc(Cl)cc2)n(Cc2nnc(SCC(=O)Nc3ccc(S(N)(=O)=O)cc3)n2C2CCCCC2)n1 | 102% |
| COc1cc(OC)cc(C(=O)Nc2sc3c(c2C(N)=O)CCC(=O)C3)c1 | 1.86% (active) |
| CC(C)(C)c1ccc(CC(=O)Nc2sc3c(c2C(N)=O)CCC(=O)C3)cc1 | -20.7% (active) |
| c1cn2c(ccc3nc(-c4cn[nH]c4)c4c(c32)CCCC4)n1 | 80.7% |
| Clc1nc2ccccc2nc1-c1nnc(C2CCCCC2)o1 | 95.4% |
| N#Cc1ccccc1Cn1c2nc(=N)c3ccccc3c-2nc2ccccc21 | 77.2% |
| COc1cc2nc(Cl)nc(Nc3cccc(C4=Nc5c(N)nc(N)nc5NC(c5ccc(F)cc5)C4)c3)c2cc1OC (configuration not stated) | -3.6% (active) |
| Cc1ccc2sc3c(c2c1)OC(N)=C(C#N)C3c1ccc(Cl)cc1 (configuration not stated) | 93.2% |

The compounds below were run on OVCAR-8 ovarian in the same assay as above. Conditions: 10 µM unless noted.

| SMILES | growth |
| --- | --- |
| COc1cc(OC)c(S(N)(=O)=O)cc1C(C)=O | 104% |
| O=S(=O)(Nc1ccc2c(c1)OCO2)c1ccc(-c2cnc(C3CC3)o2)cc1 | 46.8% |
| COc1cccc2c1CN(C(=O)c1ccc(O)c(C(=O)N3Cc4ccc(OCCC[P+](c5ccccc5)(c5ccccc5)c5ccccc5)cc4C3)c1)C2 | 79.5% |
| O=S(=O)(Nc1ccc(I)cc1Cl)c1ccc(-c2cnc(C3CC3)o2)cc1 | 62.2% |
| C=C(C=O)[C@@H]1CC[C@]2(CO)CC[C@]3(C)[C@H](CC[C@@H]4[C@@]5(C)CCCNC(C)(C)[C@@H]5CC[C@]43C)[C@@H]12 | 50.8% |
| C=CCn1c(SCC(=O)Nc2ccc(C(=O)/C=C/c3cccc([N+](=O)[O-])c3)cc2)nnc1-c1c[nH]c2ccccc12 | 90.4% |
| CNC(=O)c1c(NC(=O)c2cccc(C(F)(F)F)c2F)sc2c1CCC(=O)C2 | 16.8% |
| COc1ccc(C2c3sc4c(C)cccc4c3Oc3nc(CC(=O)Nc4ccccc4)[nH]c(=O)c32)cc1 (configuration not stated) | 99.8% |
| COCCNc1ccc2ncc(C#Cc3cncc(C(=O)Nc4ccc(CN5CCN(C)CC5)c(C(F)(F)F)c4)c3)n2n1 | -5.34% (active) |
| CCN1CCN(C(=O)[C@]23CCC(C)(C)C[C@H]2C2=CC[C@@H]4[C@@]5(C)Cc6c([nH]c7ccccc67)C(C)(C)[C@@H]5CC[C@@]4(C)[C@]2(C)CC3)CC1 | 91.8% |
| CCn1c(SCC(=O)Nc2cccc(C(=O)/C=C/c3ccc(C)cc3)c2)nc2ccccc2c1=O | 90.9% |
| CN1c2ccccc2Sc2cc(C=C(C#N)C#N)ccc21 | 94.4% |
| CN1CCN(Cc2ccc(NC(=O)c3cncc(C#Cc4cnn5cccnc45)c3)cc2C(F)(F)F)CC1 | 13.5% |
| N#Cc1cccc(/C(N)=N/C(N)=N/c2nc3ccccc3s2)c1 | 35% |
| NS(=O)(=O)c1ccc(Nc2nc(N/N=C/c3c[nH]c4ccccc34)nc(Nc3ccccc3)n2)cc1 | 37.8% |
| N#C/C(=C\c1ccc(-c2ccc(Cl)cc2Cl)o1)c1ccc(F)cc1 | 93.8% |
| O=C1/C(=C/C=C/c2ccco2)SC(=S)N1C1CCCCC1 | 97.4% |
| O=C(Nc1cccc(Cl)c1)Nc1nc2ccc([N+](=O)[O-])cc2o1 | 6.36% (active) |
| COc1cccc(C(=O)Nc2cccc(C#Cc3cccc4[nH]nc(N)c34)c2)c1 | 50.4% |
| COc1cc(OC)c(S(N)(=O)=O)cc1C(=O)/C=C/c1ccc(Cl)cc1 | 3% (active) |

| SMILES | growth |
| --- | --- |
| COc1cc2nc(Cl)nc(Nc3cccc(C4=Nc5c(N)nc(N)nc5NC(c5ccc(Br)cc5)C4)c3)c2cc1OC (configuration not stated) | 54.6% |
| CC1=N[C@@H]2CN(C(=O)OC(C)(C)C)C[C@@H]2n2c1cc1ccccc1c2=O | 101% |
| O=S(=O)(NCCNc1nccc(-n2cnc3ccccc32)n1)c1ccc(Br)cc1 | 95.6% |
| Cc1cc(-c2ccc(Cl)cc2)n(Cc2nnc(SCC(=O)Nc3ccc(S(N)(=O)=O)cc3)n2C2CCCCC2)n1 | 99.2% |
| COc1cc(OC)cc(C(=O)Nc2sc3c(c2C(N)=O)CCC(=O)C3)c1 | 42.1% |
| COc1cccc2cc(-c3cc4ccccc4[nH]3)/c(=N\NC(=O)c3ccc(Cl)cc3)oc12 | 20.7% |
| CC(C)(C)c1ccc(CC(=O)Nc2sc3c(c2C(N)=O)CCC(=O)C3)cc1 | 11.1% |
| c1cn2c(ccc3nc(-c4cn[nH]c4)c4c(c32)CCCC4)n1 | 57.1% |
| COc1cc(-c2nn(C(C)(C)C)cc2-c2ccnc(NCCCNS(=O)(=O)c3ccc(F)cc3)n2)ccc1Cl | 89.2% |
| Clc1nc2ccccc2nc1-c1nnc(C2CCCCC2)o1 | 101% |
| CCCn1cnc2c(c1=N)C(c1ccc(F)cc1)c1sc3c(CC)cccc3c1O2 (configuration not stated) | 26.2% |
| COc1ccc(-n2c(/C=C3\C(=O)Nc4ccccc43)ccc2CO)cc1 | 102% |
| N#Cc1ccccc1Cn1c2nc(=N)c3ccccc3c-2nc2ccccc21 | 66.4% |
| COc1cc2nc(Cl)nc(Nc3cccc(C4=Nc5c(N)nc(N)nc5NC(c5ccc(F)cc5)C4)c3)c2cc1OC (configuration not stated) | 51.6% |
| CCn1c2ccccc2c2cc(-n3nncc3-c3ccccc3)ccc21 | 27% |
| CCCn1cnc2c(c1=N)C(c1ccc(Cl)cc1)c1sc3c(CC)cccc3c1O2 (configuration not stated) | 20.5% |
| Cc1ccc(C2=Nn3c(nnc3-c3ccccc3)SC2)cc1 | 25.9% |
| Cc1ccc2sc3c(c2c1)OC(N)=C(C#N)C3c1ccc(Cl)cc1 (configuration not stated) | 96.7% |
| Cc1ccc(NC(=O)N[C@@H](Cc2cc(F)cc(F)c2)C(=O)NC2C(=O)N3C[C@H](O)C[C@H]3C(=O)N3CCCC[C@H]3C(=O)N[C@@H](CO)C(=O)N3C[C@H](C)C[C@H]3C(=O)O[C@H]2C)c(F)c1 (some centres not stated) | 44.1% |
